# Data: the supplement of paper PMC8728848
# Only a selection was taken, and the strongest signals are over-represented in it overall.
# B1: SspB (Streptococcus gordonii), P16952 (protein)
# chain: MKNKKEVYGFRKSKVAKTLCGAVLGTALIAFADKAVFADEVTETTSTSTVEVATTGNPATNLPEAQGEMSQVAKESQAKAGSKESALPVEVSSADLDKAVADAKSAGVKVVQDETKDKGTATTATDNAQKQDEIKSDYAKQAEEIKTTTEAYKKEVAAHQAETDKINAENKAADDKYQKDLKSHQEEVEKINTANATAKAEYEAKLAQYQKDLATVKKANEDSQQDYQNKLSAYQTELARVQKANAEAKEAYEKAVKENTAKNEALKVENEAIKQRNETAKATYEAAMKQYEADLAAIKKANEDNDADYQAKLAAYQTELARVQKANAEAKEAYDKAVKENTAKNTAIQAENEAIKQRNETAKATYDAAVKKYEADLAAVKQANATNEADYQAKLAAYQTELARVQKANADAKATYEKAVEDNKAKNAAIKAENEEIKQRNAVAKTDYEAKLAKYEADLAKYKKEFAAYTAALAEAESKKKQDGYLSEPRSQSLNFKSEPNAIRTIDSSVHQYGQQELDALVKSWGISPTNPDRKKSRAYSYFNAINSNNTYAKLVLEKDKPVDVTYTGLKNSSFNGKKISKVVYTYTLKETGFNDGTKMTMFASSDPTVTAWYNDYFTSTNINVKVKFYDEEGQLMNLTGGLVNFSSLNRGNGSGAIDKDAIESVRNFNGRYIPISGSSIKIHENNSAYADSSNAEKSLGARWNTSEWDTTSSPNNWYGAIVGEITQSEISFNMASSKSGNIWFAFNSNINAIGVPTKPVAPTAPTQPMYETEKPLEPAPVAPSYENEPTPPVKTPDQPEPSKPEEPTYETEKPLEPAPVAPSYENEPTPPVKTPDQPEPSKPEEPNYETEKPLEPAPVAPSYENEPTPPVKIPDQPEPSKPEEPTYDPLPTPPLAPTPKQLPTPPVVPTVHFHYSSLLAQPQINKEIKNEDGVDIDRTLVAKQSIVKFELKTEALTAGRPKTTSFVLVDPLPTGYKFDLDATKAASTGFDTTYDEASHTVTFKATDETLATYNADLTKPVETLHPTVVGRVLNDGATYTNNFTLTVNDAYGIKSNVVRVTTPGKPNDPDNPNNNYIKPTKVNKNKEGLNIDGKEVLAGSTNYYELTWDLDQYKGDKSSKEAIQNGFYYVDDYPEEALDVRPDLVKVADEKGNQVSGVSVQQYDSLEAAPKKVQDLLKKANITVKGAFQLFSADNPEEFYKQYVATGTSLVITDPMTVKSEFGKTGGKYENKAYQIDFGNGYATEVVVNNVPKITPKKDVTVSLDPTSENLDGQTVQLYQTFNYRLIGGLIPQNHSEELEDYSFVDDYDQAGDQYTGNYKTFSSLNLTMKDGSVIKAGTDLTSQTTAETDATNGIVTVRFKEDFLQKISLDSPFQAETYLQMRRIAIGTFENTYVNTVNKVAYASNTVRTTTPIPRTPDKPTPIPTPKPKDPDKPETPKEPKVPSPKVEDPSAPIPVSVGKELTTLPKTGTNDATYMPYLGLAALVGFLGLGLAKRKED
# Columns and labels:
# Assay in all cases: glycan array binding signal (z-score within array); higher = stronger binding
# Settings in all cases: glycan notation: IUPAC condensed, linker removed
# [1] = target: Fuc(a1-2)[Gal(a1-3)]Gal(b1-4)Glc
# In short: (§1)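 The binding signal is a Z-score computed within each array and averaged over linkers. Arrays of the same protein sequence at different concentrations or buffers were also averaged together. Data originate from 3228 arrays in the Consortium for Functional Glycomics database, kept only where the protein sequence was available.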
# [2] = target: Fuc(a1-2)[Gal(a1-3)]Gal(b1-4)GlcNAc
# In short: as §1
# [3] = target: Fuc(a1-2)[Gal(a1-3)]Gal(b1-4)GlcNAc(b1-2)Man(a1-3)[Fuc(a1-2)[Gal(a1-3)]Gal(b1-4)GlcNAc(b1-2)Man(a1-6)]Man(b1-4)GlcNAc(b1-4)GlcNAc
# In short: as §1
# [4] = target: Fuc(a1-2)[GalNAc(a1-3)]Gal(b1-3)GlcNAc(b1-2)Man(a1-3)[Fuc(a1-2)[GalNAc(a1-3)]Gal(b1-3)GlcNAc(b1-2)Man(a1-6)]Man(b1-4)GlcNAc(b1-4)GlcNAc
# In short: as §1
# [5] = target: Fuc(a1-2)[GalNAc(b1-3)]Gal
# In short: as §1
# [6] = target: Fuc(a1-3)[Gal(b1-4)]GlcNAc
# In short: as §1
# [7] = target: Fuc(a1-3)[Gal3S(b1-4)]GlcNAc6S
# In short: as §1
# Gal(a1-3)Gal(b1-3)GlcNAc = target: Gal(a1-3)Gal(b1-3)GlcNAc
# In short: as §1
# Gal(a1-4)Gal(b1-4)Glc = target: Gal(a1-4)Gal(b1-4)Glc
# In short: as §1
# Gal(a1-6)Glc = target: Gal(a1-6)Glc
# In short: as §1
# [8] = target: Gal(b1-3)Gal(b1-4)GlcNAc(b1-2)Man(a1-3)[Gal(b1-3)Gal(b1-4)GlcNAc(b1-2)Man(a1-6)]Man(b1-4)GlcNAc(b1-4)GlcNAc
# In short: as §1
# [9] = target: Gal(b1-3)GalNAc(b1-4)Gal(b1-4)Glc
# In short: as §1
# [10] = target: Gal(b1-3)GalNAc(b1-4)[Neu5Ac(a2-3)]Gal(b1-4)Glc
# In short: as §1
# [11] = target: Gal(b1-3)GlcNAc(b1-2)Man(a1-3)[Gal(b1-3)GlcNAc(b1-2)Man(a1-6)]Man(b1-4)GlcNAc(b1-4)GlcNAc
# In short: as §1
# [12] = target: Gal(b1-3)GlcNAc(b1-3)Gal(b1-3)GlcNAc
# In short: as §1
# [13] = target: Gal(b1-3)GlcNAc(b1-3)Gal(b1-4)[Fuc(a1-3)]GlcNAc(b1-6)[Gal(b1-3)GlcNAc(b1-3)]Gal(b1-4)Glc
# In short: as §1
# Gal(b1-4)Glc = target: Gal(b1-4)Glc
# In short: as §1
# [14] = target: Gal(b1-4)GlcNAc(b1-2)[Gal(b1-4)GlcNAc(b1-4)]Man(a1-3)[Gal(b1-4)GlcNAc(b1-2)Man(a1-6)]Man(b1-4)GlcNAc(b1-4)GlcNAc
# In short: as §1
# [15] = target: Gal(b1-4)GlcNAc(b1-3)[Gal(b1-4)GlcNAc(b1-6)]GalNAc
# In short: as §1
# [16] = target: Gal(b1-4)GlcNAc(b1-6)[Gal(b1-3)]GalNAc
# In short: as §1
# [17] = target: Gal3S(b1-4)[Fuc(a1-3)]Glc
# In short: as §1
# [18] = target: GalNAc(a1-3)GalNAc(a1-3)Gal(a1-4)Gal(b1-4)GlcNAc
# In short: as §1
# [19] = target: GalNAc(b1-3)Gal(a1-6)Gal(b1-4)Glc
# In short: as §1
# Glc(b1-6)Glc = target: Glc(b1-6)Glc
# In short: as §1
# [20] = target: GlcNAc(a1-4)Gal(b1-4)GalNAc
# In short: as §1
# [21] = target: GlcNAc(a1-4)Gal(b1-4)GlcNAc(b1-3)Gal(b1-4)[Fuc(a1-3)]GlcNAc(b1-3)Gal(b1-4)[Fuc(a1-3)]GlcNAc
# In short: as §1
# Man(a1-6)Man = target: Man(a1-6)Man
# In short: as §1
# Man(b1-4)GlcNAc = target: Man(b1-4)GlcNAc
# In short: as §1
# [22] = target: Neu5Ac(a2-3)Gal(b1-3)GlcNAc(b1-3)GalNAc
# In short: as §1
# [23] = target: Neu5Ac(a2-3)Gal(b1-4)[Fuc(a1-3)]GlcNAc(b1-3)Gal(b1-4)[Fuc(a1-3)]GlcNAc(b1-3)Gal(b1-4)[Fuc(a1-3)]GlcNAc
# In short: as §1
# [24] = target: Neu5Ac(a2-6)Gal(b1-4)GlcNAc(b1-2)Man(a1-3)[Gal(b1-4)GlcNAc(b1-2)Man(a1-6)]Man(b1-4)GlcNAc(b1-4)GlcNAc
# In short: as §1
# [25] = target: Neu5Ac(a2-6)Gal(b1-4)GlcNAc(b1-2)Man(a1-6)Man(b1-4)GlcNAc(b1-4)GlcNAc
# In short: as §1
# [26] = target: Neu5Ac(a2-6)Gal(b1-4)GlcNAc(b1-2)Man(a1-6)[GlcNAc(b1-2)Man(a1-3)]Man(b1-4)GlcNAc(b1-4)GlcNAc
# In short: as §1
# [27] = target: Neu5Ac(a2-8)Neu5Ac(a2-8)Neu5Ac(a2-3)Gal(b1-4)Glc
# In short: as §1
# [28] = target: Neu5Ac(a2-8)Neu5Ac(a2-8)Neu5Ac(a2-3)[GalNAc(b1-4)]Gal(b1-4)Glc
# In short: as §1
# [29] = target: Neu5Gc(a2-3)Gal(b1-3)GlcNAc
# In short: as §1
binder,measurement,setting,value
B1,glycan array binding signal (z-score),[1],0.486
same,glycan array binding signal (z-score),[2],0.017
same,glycan array binding signal (z-score),[3],2.31
same,glycan array binding signal (z-score),[4],-0.556
same,glycan array binding signal (z-score),[5],0.761
same,glycan array binding signal (z-score),[6],-0.041
same,glycan array binding signal (z-score),[7],0.242
same,glycan array binding signal (z-score),Gal(a1-3)Gal(b1-3)GlcNAc,-0.597
same,glycan array binding signal (z-score),Gal(a1-4)Gal(b1-4)Glc,-1.22
same,glycan array binding signal (z-score),Gal(a1-6)Glc,0.072
same,glycan array binding signal (z-score),[8],-0.672
same,glycan array binding signal (z-score),[9],1.1
same,glycan array binding signal (z-score),[10],-1.62
same,glycan array binding signal (z-score),[11],0.616
same,glycan array binding signal (z-score),[12],-0.283
same,glycan array binding signal (z-score),[13],1.07
same,glycan array binding signal (z-score),Gal(b1-4)Glc,-0.34
same,glycan array binding signal (z-score),[14],1.08
same,glycan array binding signal (z-score),[15],5.73
same,glycan array binding signal (z-score),[16],-1.35
same,glycan array binding signal (z-score),[17],0.344
same,glycan array binding signal (z-score),[18],0.985
same,glycan array binding signal (z-score),[19],-0.859
same,glycan array binding signal (z-score),Glc(b1-6)Glc,-1.1
same,glycan array binding signal (z-score),[20],-0.557
same,glycan array binding signal (z-score),[21],3.03
same,glycan array binding signal (z-score),Man(a1-6)Man,2.65
same,glycan array binding signal (z-score),Man(b1-4)GlcNAc,-0.696
same,glycan array binding signal (z-score),[22],0.045
same,glycan array binding signal (z-score),[23],0.022
same,glycan array binding signal (z-score),[24],3.2
same,glycan array binding signal (z-score),[25],1.36
same,glycan array binding signal (z-score),[26],0.081
same,glycan array binding signal (z-score),[27],2.25
same,glycan array binding signal (z-score),[28],2.4
same,glycan array binding signal (z-score),[29],0.179
